Efflux pump mplx: antifungal efflux pump inhibition, Nile Red retention; AID 485275; actives 0.44% (n = 330,000); inhibition, % at 10 µM; S. cerevisiae Candida pump triplex;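 active = plate passing quality check with inhibition over a set limit, or well fluorescence over plate mean plus 4 SD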;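 note: Nile Red retained in pooled yeast measured as flow cytometry median fluorescence; 0% = buffer negative control and 100% = Enniatin B positive control; higher means more Nile Red kept so more efflux inhibition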
ALR inh: inhibitors of human sulfhydryl oxidase ALR. inhibition, % (concentration not given with the values). actives 3.8% (n = 290,000). AID 485317. purified ALR, DTT oxidation, H2O2 HRP-luminol luminescence;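 active = mean replicate inhibition above about 79%, with every replicate also reaching it, limit read from the data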
A1 inh: inhibitors of the anti-apoptotic protein A1, read as caspase activation; MEF A1-2A-BIM cells, Caspase-Glo 3/7 luminescence, 3 h; percent of clofoctol response, vehicle zero; actives 0.066% (n = 330,000); caspase activation, % (no concentration beside the values);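 active = over half of replicate activation scores above 10%, or exactly half above 10 with the replicate mean above 10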
AHR act: human AHR activation | AHR-responsive luciferase reporter cells, luminescence | actives 2.5% (n = 320,000) | activation, % at 5 µM; in the data active = activation above about 47%;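 note: 0% = vehicle wells and 100% = reference agonist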
Target sequence (P35869 whole entry, looked up): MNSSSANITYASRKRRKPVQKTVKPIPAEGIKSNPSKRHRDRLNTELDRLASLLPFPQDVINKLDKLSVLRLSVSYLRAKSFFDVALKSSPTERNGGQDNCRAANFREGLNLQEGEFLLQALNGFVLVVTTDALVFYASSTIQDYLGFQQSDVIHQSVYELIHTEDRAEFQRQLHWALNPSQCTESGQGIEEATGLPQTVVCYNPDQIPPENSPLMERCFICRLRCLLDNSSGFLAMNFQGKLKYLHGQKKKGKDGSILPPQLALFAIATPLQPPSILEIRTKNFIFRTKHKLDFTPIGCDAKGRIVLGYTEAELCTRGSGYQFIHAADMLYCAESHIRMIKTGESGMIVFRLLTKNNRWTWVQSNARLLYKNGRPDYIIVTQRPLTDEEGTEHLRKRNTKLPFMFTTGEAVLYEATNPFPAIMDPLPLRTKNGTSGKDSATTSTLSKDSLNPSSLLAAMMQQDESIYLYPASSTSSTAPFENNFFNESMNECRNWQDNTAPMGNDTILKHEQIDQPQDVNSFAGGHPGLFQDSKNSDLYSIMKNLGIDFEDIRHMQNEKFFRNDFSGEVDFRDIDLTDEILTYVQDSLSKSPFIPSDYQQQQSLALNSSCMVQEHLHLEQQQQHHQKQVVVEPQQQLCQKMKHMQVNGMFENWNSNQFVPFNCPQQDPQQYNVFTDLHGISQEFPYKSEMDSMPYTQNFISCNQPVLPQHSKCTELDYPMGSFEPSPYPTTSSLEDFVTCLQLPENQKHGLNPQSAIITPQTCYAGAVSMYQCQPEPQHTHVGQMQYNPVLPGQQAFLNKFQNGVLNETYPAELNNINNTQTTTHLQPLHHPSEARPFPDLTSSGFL
VLA-4 inh: inhibition in a human VLA-4 binding assay. P13612. VLA-4 expressing cells, ligand binding flow cytometry. inhibition, % (about 7 µM as worked out from the volumes in the protocol). actives 0.2% (n = 330,000). AID 2557; in the data active = inhibition above about 50%
SUMO Mot1 rescue: blocks SUMOylation pathway, rescuing yeast Mot1-301 growth; S. cerevisiae Mot1-301 growth rescue, ATP luminescence, 38.5C; percent above DMSO median, 100 means doubled; AID 2716; growth rescue, % at 18.8 µM; actives 1% (n = 320,000);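 active = every valid replicate shows activation above 250% relative to neutral control wells; inactive = the rest, any valid replicate at or below 250%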;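 note: OY570 slx delta 5 strain wells were the positive control but not used for scaling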
* marks the source's active call; other numbers are inactive results. An excerpt weighted towards active compounds, which were near 7.2% of everything screened.

`C=CCn1c(-c2cccc(OC)c2)n[nH]c1=S` gave Efflux pump mplx -0.4, ALR inh 96.0*, A1 inh -0.3, AHR act 1.9, VLA-4 inh 8.1 and SUMO Mot1 rescue -1.2.
`COc1ccc(-n2ccnc(SCC(=O)NCc3ccccc3Cl)c2=O)cc1` gave Efflux pump mplx 0.8, ALR inh 99.2*, A1 inh 0.1, AHR act 4.2, VLA-4 inh 6.9 and SUMO Mot1 rescue 7.3.
`Cc1cc(C)c2[nH]c(=O)c(CN(CC3CCCO3)C(=S)Nc3ccccc3)cc2c1` (stereo not given) gave Efflux pump mplx 0.6, ALR inh -6.6, A1 inh 0.1, AHR act 9.5, VLA-4 inh -12.1 and SUMO Mot1 rescue 272.2.
Screening CC1(C)C(=O)NCCN1C(=O)CC1C(=O)NCCN1Cc1cccc(C(F)(F)F)c1 (stereo not given) returned Efflux pump mplx -0.1, ALR inh -35.5, AHR act 0.2 and VLA-4 inh 6.8.
`S=c1[nH]nc(C2CCCCC2)n1/N=C/c1ccccn1` gave Efflux pump mplx 0.3, ALR inh 96.0*, A1 inh -0.4, AHR act -3.7, VLA-4 inh -12.7 and SUMO Mot1 rescue 3.7.
COc1ccccc1N(CC(O)CN1C(=O)NC(C)(C)C1=O)S(=O)(=O)c1ccc(C)cc1 (stereo not given) was read as Efflux pump mplx -0.2, ALR inh -1.2, A1 inh -0.9, AHR act 0.5, VLA-4 inh -11.2 and SUMO Mot1 rescue -15.4.
COc1ccc(CC(=O)Nc2cccc(S(=O)(=O)N3CCCC3)c2)cc1OC was read as Efflux pump mplx 0.2, ALR inh 0.3, A1 inh 0.2, AHR act -4.4, VLA-4 inh -4.2 and SUMO Mot1 rescue -14.6.
c1ccc(CC2CCN(Cc3ccccn3)CC2)cc1 was read as Efflux pump mplx 0.0, ALR inh -1.9, A1 inh 1.3, AHR act -0.5, VLA-4 inh 6.0 and SUMO Mot1 rescue 342.8*.
`Cc1cnn(C(=O)c2ccccc2Br)c1` gave Efflux pump mplx -0.1, ALR inh -8.2, A1 inh 0.2, AHR act 6.6, VLA-4 inh -5.1 and SUMO Mot1 rescue 6.2.
Cc1ccc(-c2nc3cnccn3c2Nc2ccc3c(c2)OCO3)o1 was read as Efflux pump mplx 0.3, A1 inh -0.4, AHR act 52.8*, VLA-4 inh 0.0 and SUMO Mot1 rescue 11.2.
`COc1ccccc1N1C(=O)N(CC(=O)C(C)(C)C)c2ccccc2S1(=O)=O` gave Efflux pump mplx 0.0, ALR inh 52.9, A1 inh -0.1, AHR act 4.3, VLA-4 inh -1.1 and SUMO Mot1 rescue 421.3.
`Cc1ccc(S(C)(=O)=O)cc1C(=O)Nc1ccc(S(=O)(=O)Nc2nccs2)cc1` gave Efflux pump mplx 0.0, ALR inh 96.8*, A1 inh -0.1, AHR act 0.7, VLA-4 inh 10.2 and SUMO Mot1 rescue -19.9.
Screening Cc1nc(N)sc1N=Nc1ccc(Br)cc1 returned Efflux pump mplx -0.2, ALR inh 98.9*, A1 inh -0.2, AHR act 146.0*, VLA-4 inh 31.3 and SUMO Mot1 rescue 37.9.
Screening Cc1cc(=O)[nH]c(SCc2nc3ccc([N+](=O)[O-])cc3[nH]2)n1 returned Efflux pump mplx 0.0, ALR inh -11.7, A1 inh -0.2, AHR act 5.0, VLA-4 inh 6.3 and SUMO Mot1 rescue -3.9.
Screening COC(=O)C1(CC2CC(c3ccncc3)=NO2)CCN(C(=O)OC(C)(C)C)CC1 (stereo not given) returned A1 inh -0.2, AHR act 1.8 and SUMO Mot1 rescue 25.2.
For CCOc1ccc(S(=O)(=O)Nc2nc3ccccc3nc2Cl)cc1 the results were Efflux pump mplx -0.1, ALR inh 87.6*, A1 inh -0.9, AHR act 1.2, VLA-4 inh 28.4 and SUMO Mot1 rescue -0.8.
Cn1ncc2c(N3CCC(Cc4ccccc4)CC3)ncnc21 was read as Efflux pump mplx 0.3, ALR inh -5.9, A1 inh 0.4, AHR act 73.3*, VLA-4 inh -1.3 and SUMO Mot1 rescue 21.1.
Screening CCCCc1ccc(NC(=S)NCC2CCCO2)cc1 (stereo not given) returned Efflux pump mplx 0.0, A1 inh 0.1, AHR act -5.4, VLA-4 inh 22.2 and SUMO Mot1 rescue 2.9.
`Cc1ccc(C(=O)c2nc(C(=O)NCCO)nc3ccccc23)cc1` gave Efflux pump mplx -0.3, ALR inh 6.9, A1 inh 0.0, AHR act 47.8*, VLA-4 inh 0.0 and SUMO Mot1 rescue 32.9.
`COC(=O)c1cc(NS(=O)(=O)c2ccc(N3CCOCC3)c([N+](=O)[O-])c2)cc(C(=O)OC)c1` gave Efflux pump mplx -0.2, A1 inh -0.5, AHR act 3.9, VLA-4 inh 19.9 and SUMO Mot1 rescue -3.0.
For CCCCN1C(=N)N([C@@H](C)CN2CCC[C@H]2CN2C(N)=NC[C@H]2CC(C)C)C[C@H]1[C@H](C)CC the results were Efflux pump mplx 0.1, ALR inh 4.2, A1 inh 0.1, AHR act -0.8, VLA-4 inh 5.2 and SUMO Mot1 rescue -4.4.
For Cc1cc(C)n(-c2nc(NCCO)c3c4c(sc3n2)CCCC4)n1 the results were Efflux pump mplx 0.4, ALR inh -8.5, A1 inh 0.7, AHR act 47.1*, VLA-4 inh -0.6 and SUMO Mot1 rescue 21.6.
Screening Cc1ccccc1OCC(=O)NNC(=O)Cn1[nH]c(=O)c2ccccc2c1=O returned Efflux pump mplx 0.0, A1 inh -0.4, AHR act 2.9, VLA-4 inh -1.8 and SUMO Mot1 rescue -12.9.
Screening COC(=O)c1cccc(NC(=O)CSc2nc(=O)cc(N)n2-c2ccccc2)c1 returned Efflux pump mplx 0.0, ALR inh 98.4*, A1 inh -0.1, AHR act -0.6, VLA-4 inh 8.1 and SUMO Mot1 rescue -24.6.
c1ccc2c(c1)CC(N1CCCCC1)c1ccccc1N2 (stereo not given) was read as Efflux pump mplx 0.1, ALR inh 84.8*, A1 inh 0.7, AHR act 1.4, VLA-4 inh 2.8 and SUMO Mot1 rescue -4.2.
`CC[C@@]1(c2cccc(C)c2)C(=O)N(C(=O)OC)N1C(=O)OC` gave Efflux pump mplx -0.1, ALR inh 83.1*, A1 inh 0.2, AHR act 2.3, VLA-4 inh 1.0 and SUMO Mot1 rescue 9.2.
`COc1ccc(/C=C/C(=O)N2CCCc3ccccc32)cc1` gave Efflux pump mplx 0.8, ALR inh 6.8, A1 inh 1.0, AHR act 29.4, VLA-4 inh 11.2 and SUMO Mot1 rescue 3.4.
